From PubChem BioAssay
This is a sample that favours compounds with a hit; in the whole collection about 10% have one here.
SARS PLP yeast = inhibitors of SARS-CoV papain-like protease in yeast; 0.19% of 330,000 active; Potency, µM (doses to about 32.9 µM), actives largely listed as activators; S. cerevisiae expressing SARS-CoV PLpro, growth rescue; calls by dose curve; further: nearly all actives have a fitted effect of over 55% in size
Pf growth 48h = P. falciparum growth inhibition at 48 hours (one generation); 5.9% of 310,000 active; AID 504832; P. falciparum luciferase growth in erythrocytes, 48 h; Potency, µM (series often up to 28.7 µM), most hits filed as inhibitors
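Compounds are pin-transferred into medium, infected erythrocytes (2% hematocrit, 0.1% parasitemia final) are added, and plates sit one parasite generation at 37 C in 5% CO2. Detection reagent is then added and luminescence measured.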
NS1 function inh = influenza NS1 inhibition. Potency, µM (top dose mostly 46.1 µM). 0.4% of 270,000 active; calls by dose curve; further: actives are rising curves; nearly all actives have a fitted effect of over 50% in size
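A cell-based growth assay was used: compounds that relieve NS1-induced slow growth of budding yeast raise OD600. Assay medium was yeast nitrogen base with ammonium sulphate and -URA supplement, pH 6.0, with 2% galactose.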
Pf growth 96h = P. falciparum growth inhibition at 96 hours. AID 504834. 6.9% of 320,000 active. P. falciparum luciferase reporter growth, 96 h. Potency, µM (titrated, usually from 28.7 µM), usual class: inhibitors
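Cell-based qHTS: luciferase-tagged P. falciparum in erythrocytes (2% hematocrit, 0.05% parasitemia final) incubated with compounds for 96 hours, 37 C, 5% CO2; luciferase detection reagent then added and luminescence measured.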
A number is an active result. Unless noted, the call rests on the fitted dose curve; in most records, active means well fitted inhibition curve with a large enough effect; inconclusive means small, poorly fitted or top-dose-only effect, or another doubt; inactive means no such curve, though single readings can be large or run the other way.

Results for COc1cccc2c1O/C(=N\O)C(C(=O)Nc1ccc(C)cc1)C2 (stereo not drawn) ?
SARS PLP yeast: inactive; Pf growth 48h: inactive; NS1 function inh: inactive; Pf growth 96h: inactive

Results for COc1ccc(NC(=O)CC(CC(=O)O)c2cc(OC)c(OC)c(OC)c2)cc1 (stereo not drawn) ?
SARS PLP yeast: inactive; Pf growth 48h: inactive; NS1 function inh: inactive; Pf growth 96h: inactive

Results for CN(CCc1ccccn1)C(=O)CCC1CCCN(C(=O)c2c3c(nn2C)CCCC3)C1 (stereo not drawn) ?
SARS PLP yeast: inactive; Pf growth 48h: inactive; NS1 function inh: inactive; Pf growth 96h: 8.3µM

Results for COc1cc(-c2noc(C)c2C(=O)NCCc2cccs2)cc(OC)c1OC ?
SARS PLP yeast: inactive

What do the screens show for `C[C@@H](Oc1ccccc1)c1nnn(Cc2ccccc2)c1-c1c([C@@H](C)Oc2ccccc2)nnn1Cc1ccccc1`?
SARS PLP yeast: inactive; Pf growth 48h: inconclusive; NS1 function inh: inactive; Pf growth 96h: 6.6µM

How did Cc1occc1-c1nnc(SCC(=O)Nc2ccc(F)cc2)n1C do in these assays?
SARS PLP yeast: inactive; Pf growth 48h: inconclusive; NS1 function inh: inactive; Pf growth 96h: inactive

How did Cc1ccc(CN2CC(=O)N3[C@H]4c5cc(Cl)ccc5OC[C@@H]4[C@H](c4ccccc4)[C@]3(C)C2=O)cc1 do in these assays?
SARS PLP yeast: inactive; Pf growth 48h: 6.57µM; Pf growth 96h: 8.28µM

What do the screens show for `COc1cccc(NC(=O)C2CCN(S(=O)(=O)c3ccc4[nH]c(=O)ccc4c3)CC2)c1`?
SARS PLP yeast: inactive; Pf growth 48h: inconclusive; NS1 function inh: inactive; Pf growth 96h: 9.28µM

What do the screens show for `C=CC[C@]12CCc3ccccc3C1N(c1ccc(C(=O)OCC)cc1)C2=O` (stereo partly drawn)?
SARS PLP yeast: inactive; Pf growth 48h: 13µM; Pf growth 96h: inconclusive

Results for O=C(Nc1cccc(-n2cccn2)c1)C1CCCN(Cc2cc3ccccc3[nH]2)C1 (stereo not drawn) ?
SARS PLP yeast: inactive; Pf growth 48h: inconclusive; NS1 function inh: inactive; Pf growth 96h: inactive

How did COC(=O)[C@]1(CC(C)C)N[C@H](c2ccc(SC3CCCCC3)c(OC)c2)[C@@H]2C(=O)N(C)C(=O)[C@@H]21 do in these assays?
SARS PLP yeast: inactive; Pf growth 48h: inconclusive; Pf growth 96h: 8.3µM

What do the screens show for `O=c1c(Cl)c(N2CCN(c3ccc(F)cc3)CC2)cnn1C12CC3CC(CC(C3)C1)C2`?
SARS PLP yeast: inactive; Pf growth 48h: 4.65µM; NS1 function inh: inactive; Pf growth 96h: 4.15µM

What do the screens show for `O=C(O)C1SCCN1S(=O)(=O)c1ccc(N=NN2CCOCC2)cc1` (stereo not drawn)?
SARS PLP yeast: inactive; Pf growth 48h: inactive; NS1 function inh: inactive; Pf growth 96h: 1.9µM

How did CC(OC(=O)Cn1[nH]c(=O)c2ccccc2c1=O)C(=O)NC1(C#N)CCCCC1 (stereo not drawn) do in these assays?
SARS PLP yeast: inactive; Pf growth 48h: 10µM; Pf growth 96h: inconclusive

Results for CC(=O)c1cccc(NC(=O)NC2CC(=O)N(c3ccc4c(c3)OCCO4)C2)c1 (stereo not drawn) ?
SARS PLP yeast: inactive; Pf growth 48h: inactive; Pf growth 96h: inactive

Results for Cc1ccc(NC2CCCN(C(=O)c3cn4cccc(C)c4n3)C2)cc1C (stereo not drawn) ?
SARS PLP yeast: inactive; Pf growth 48h: inactive; NS1 function inh: inactive; Pf growth 96h: 4.1µM

How did NC(=O)C1CCN(C(=O)CCSCc2ccccc2)CC1 do in these assays?
SARS PLP yeast: inconclusive; Pf growth 48h: inconclusive; NS1 function inh: inactive; Pf growth 96h: inconclusive

How did CON(C)C(=O)CC(CNC(=O)OC(C)(C)C)c1ccc(Cl)cc1 (stereo not drawn) do in these assays?
SARS PLP yeast: inactive

How did CCCc1nc2ccccc2c(C(=O)N(CC)CC(=O)NCc2cccs2)c1CC do in these assays?
SARS PLP yeast: inactive; Pf growth 48h: inconclusive; Pf growth 96h: inconclusive

How did COc1c(N2CCN(C(=S)NCc3ccccc3)C(C)C2)c(F)cc2c(=O)c(C(=O)O)cn(C3CC3)c12 (stereo not drawn) do in these assays?
SARS PLP yeast: inactive; Pf growth 48h: 9.28µM; NS1 function inh: inactive; Pf growth 96h: 2.94µM

Results for S=c1[nH]nc(-c2ccc3ccccc3n2)n1-c1ccc(Cl)cc1 ?
SARS PLP yeast: inactive; Pf growth 48h: inactive; NS1 function inh: inactive; Pf growth 96h: 0.59µM

How did CCc1nnc(NC(=O)c2ccc(-c3ccc([N+](=O)[O-])cc3Cl)o2)s1 do in these assays?
SARS PLP yeast: inactive; Pf growth 48h: inactive; Pf growth 96h: inactive

Results for O=C(COc1ccc(S(=O)(=O)N2CCOCC2)cc1Cl)NC1CC1 ?
SARS PLP yeast: inactive; Pf growth 48h: inactive; NS1 function inh: inactive; Pf growth 96h: inactive

How did COc1cc(C(=O)NCCCN2CCCC2=O)ccc1OCc1ccc(Cl)cc1Cl do in these assays?
SARS PLP yeast: inactive; Pf growth 48h: 10µM; Pf growth 96h: inconclusive

Results for Cc1nn(-c2ccccc2)c2c1C(c1ccncc1)C(C#N)=C(N)O2 (stereo not drawn) ?
SARS PLP yeast: inactive; Pf growth 48h: inactive; NS1 function inh: inactive

How did COc1ccc(/C=C(\C#N)C(=O)Nc2cc(S(=O)(=O)N3CCOCC3)ccc2N2CCCC2)cc1 do in these assays?
SARS PLP yeast: inactive; Pf growth 48h: inactive; NS1 function inh: inconclusive; Pf growth 96h: inactive

Results for Cc1ccc2c(c1)[C@H]1[C@H](CO2)[C@H](c2ccccc2)[C@]2(C)C(=O)N(Cc3ccccc3)CC(=O)N12 ?
SARS PLP yeast: inactive

How did O=C(CSc1nc(-c2ccc(F)cc2)cc(C(F)(F)F)n1)NCc1ccco1 do in these assays?
SARS PLP yeast: inactive; Pf growth 48h: inactive; NS1 function inh: inactive; Pf growth 96h: 2.1µM

How did CC(C)(Cc1ccccc1)/[N+]([O-])=C\c1ccc(C(F)(F)F)cc1 do in these assays?
SARS PLP yeast: inactive; Pf growth 48h: inconclusive; Pf growth 96h: inactive

What do the screens show for `CCOc1ccc(NC(=O)CN(C)C(=O)c2ccc(-c3ccc(C(C)=O)cc3)o2)cc1OCC`?
SARS PLP yeast: inactive; Pf growth 48h: inactive; Pf growth 96h: inactive

How did CC1(C)CC(=O)C2=C(C1)Nc1ccccc1NC2c1ccccc1F (stereo not drawn) do in these assays?
SARS PLP yeast: inactive; Pf growth 48h: inconclusive; NS1 function inh: inactive; Pf growth 96h: inactive

What do the screens show for `COc1ccc(C(CCNCc2ccc(N(C)C)cc2)C(C)C)cc1` (stereo not drawn)?
SARS PLP yeast: inactive; Pf growth 48h: 9.3µM; NS1 function inh: inactive; Pf growth 96h: 7.4µM

Results for CCCN(CCC)C1=CC(=[N+]2CCCC2)CC(C)(C)C1 ?
SARS PLP yeast: inactive; Pf growth 48h: 1.5µM; NS1 function inh: inactive; Pf growth 96h: 0.33µM

What do the screens show for `COc1ccc(-c2csc(Nc3ccccc3)[n+]2Cc2ccccc2)cc1`?
SARS PLP yeast: inactive; Pf growth 48h: inactive; Pf growth 96h: 13.1µM

Results for O=S(=O)(c1ccc(SCc2ccccc2)nc1)N1CCCC1 ?
SARS PLP yeast: inactive; Pf growth 48h: inactive; Pf growth 96h: inactive
